According to PubChem BioAssay (NCATS):
Results filed as inconclusive are left out. Entries that show only a call come without a potency. Active and inactive are the calls of the source. Calls come from the whole dose curve; as a rule, active = well fitted curve in the direction sought with a large enough effect; inconclusive = small, poorly fitted or top-dose-only effect, or another doubt; inactive = no such curve, though single readings can be large; an effect the other way counts as inactive or inconclusive.

What was measured:
[1] = target: ATP-dependent 6-phosphofructokinase (Trypanosoma brucei brucei) (UniProt O15648); test: qHTS Assay to Find Inhibitors of T. brucei phosphofructokinase: hit validation (AID 492961);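 note: luminescence reports ADP formed as PFK phosphorylates fructose-6-phosphate with ATP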
Outline: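 Compounds titrated; %activity normalized to 0x and 1x enzyme controls, curve-fitted. Readout: ADP-Glo luminescence after 45 min room-temperature reaction of 1.25 nM PFK, 0.1 mM ATP, 0.5 mM F6P, pH 8.0.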

AA1029 = test: qHTS profiling for inhibitors of Plasmodium falciparum proliferation (AID 504749); note: nearly all actives have a fitted effect of over 60% in size; note: potency is the fitted concentration of half-maximal effect; details: P. falciparum in erythrocytes, SYBR Green DNA, 72 h; series mostly up to 12.8 µM
Outline: (§1)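 Each compound contacts P. falciparum-infected red blood cells for 72 h at 37 C; lysis buffer (Tris, EDTA, saponin, Triton X, SYBR Green I) is added and fluorescence measured next morning; values normalized to controls.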

AS120 = test: as above; details: P. falciparum in erythrocytes, SYBR Green DNA, 72 h; series mostly up to 28.7 µM
Outline: as §1

C2A = test: as above; details: P. falciparum in erythrocytes, SYBR Green DNA, 72 h; series mostly up to 12.8 µM
Outline: as §1

CP185 = test: as above; details: P. falciparum in erythrocytes, SYBR Green DNA, 72 h; series mostly up to 12.8 µM
Outline: as §1

CP201 = test: as above; details: P. falciparum in erythrocytes, SYBR Green DNA, 72 h; series mostly up to 12.8 µM
Outline: as §1

CP250 = test: as above; details: P. falciparum in erythrocytes, SYBR Green DNA, 72 h; series mostly up to 12.8 µM
Outline: as §1

CP252 = test: as above; details: P. falciparum in erythrocytes, SYBR Green DNA, 72 h; series mostly up to 12.8 µM
Outline: as §1

CP256 = test: as above; details: P. falciparum in erythrocytes, SYBR Green DNA, 72 h; series mostly up to 12.8 µM
Outline: as §1

CP265 = test: as above; details: P. falciparum in erythrocytes, SYBR Green DNA, 72 h; series mostly up to 12.8 µM
Outline: as §1

CP286 = test: as above; details: P. falciparum in erythrocytes, SYBR Green DNA, 72 h; series mostly up to 12.8 µM
Outline: as §1

CP291 = test: as above; details: P. falciparum in erythrocytes, SYBR Green DNA, 72 h; series mostly up to 12.8 µM
Outline: as §1

CP305 = test: as above; details: P. falciparum in erythrocytes, SYBR Green DNA, 72 h; series mostly up to 12.8 µM
Outline: as §1

CP329 = test: as above; details: P. falciparum in erythrocytes, SYBR Green DNA, 72 h; series mostly up to 12.8 µM
Outline: as §1

CP335 = test: as above; details: P. falciparum in erythrocytes, SYBR Green DNA, 72 h; series mostly up to 12.8 µM
Outline: as §1

DFO2036 = test: as above; details: P. falciparum in erythrocytes, SYBR Green DNA, 72 h; series mostly up to 12.8 µM
Outline: as §1

SC27B = test: as above; details: P. falciparum in erythrocytes, SYBR Green DNA, 72 h; series mostly up to 12.8 µM
Outline: as §1

TAB109 = test: as above; details: P. falciparum in erythrocytes, SYBR Green DNA, 72 h; series mostly up to 12.8 µM
Outline: as §1

TAB113 = test: as above; details: P. falciparum in erythrocytes, SYBR Green DNA, 72 h; series mostly up to 12.8 µM
Outline: as §1

TAB165 = test: as above; details: P. falciparum in erythrocytes, SYBR Green DNA, 72 h; series mostly up to 12.8 µM
Outline: as §1

ATP-dependent 6-phosphofructokinase (Trypanosoma brucei brucei), sequence (O15648 whole entry, looked up): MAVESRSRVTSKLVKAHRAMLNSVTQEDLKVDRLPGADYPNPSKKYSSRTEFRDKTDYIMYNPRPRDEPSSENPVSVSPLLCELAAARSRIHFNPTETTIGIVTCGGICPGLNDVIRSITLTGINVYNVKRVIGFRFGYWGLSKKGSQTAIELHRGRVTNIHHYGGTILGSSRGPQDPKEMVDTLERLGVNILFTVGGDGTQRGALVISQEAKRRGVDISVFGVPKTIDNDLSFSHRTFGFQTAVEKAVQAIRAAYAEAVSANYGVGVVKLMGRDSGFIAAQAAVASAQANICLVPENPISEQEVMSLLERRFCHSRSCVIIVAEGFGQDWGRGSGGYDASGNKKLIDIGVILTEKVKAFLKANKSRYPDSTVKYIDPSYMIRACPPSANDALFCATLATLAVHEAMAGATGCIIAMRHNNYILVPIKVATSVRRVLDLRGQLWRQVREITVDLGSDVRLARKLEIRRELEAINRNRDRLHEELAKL

Structure (SMILES)	outcome [1]	Potency (AA1029)	Potency (AS120)	Potency (C2A)	Potency (CP185)	Potency (CP201)	Potency (CP250)	Potency (CP252)	Potency (CP256)	Potency (CP265)	Potency (CP286)	Potency (CP291)	Potency (CP305)	Potency (CP329)	Potency (CP335)	Potency (DFO2036)	Potency (SC27B)	Potency (TAB109)	Potency (TAB113)	Potency (TAB165)
C[C@H](NCCc1ccc(O)cc1)[C@@H](O)c1ccc(O)cc1	inactive	inactive	inactive	inactive	inactive	inactive	inactive	inactive	inactive	inactive	inactive	inactive	inactive	inactive	inactive	inactive	inactive	inactive	inactive	inactive
CCN(CC)CCC[C@H](C)Nc1c2ccc(Cl)cc2nc2ccc(OC)cc12	inactive	631 nM (active)	794 nM (active)	447 nM (active)	708 nM (active)	1200 nM (active)	447 nM (active)	794 nM (active)	631 nM (active)	891 nM (active)	282 nM (active)	379 nM (active)	379 nM (active)	1200 nM (active)	536 nM (active)	398 nM (active)	1260 nM (active)	501 nM (active)	891 nM (active)	398 nM (active)
CC[C@H](NC(C)C)[C@H](O)c1ccc(O)c(O)c1	inactive	inactive	inactive	inactive	inactive	inactive		inactive	inactive	inactive	inactive	inactive	inactive	inactive	inactive	inactive	inactive	inactive	inactive	inactive
CC(=O)O[C@@H](C)C[N+](C)(C)C	inactive	inactive	inactive	inactive	inactive	inactive	inactive	inactive	inactive	inactive	inactive	inactive	inactive	inactive	inactive	inactive	inactive	inactive	inactive	inactive
CN(C)[C@H]1C(=O)C(C(=O)NCN2CCCC2)=C(O)[C@]2(O)C(=O)C3=C(O)c4c(O)cccc4[C@@](C)(O)[C@H]3C[C@@H]12	inactive	inactive	inactive	inactive	inactive	inactive	inactive	inactive	inactive	inactive	inactive	inactive	inactive	inactive	inactive	inactive	inactive	inactive	inactive	inactive
CO[C@H]1C[C@@H](O[C@@H]2[C@H](C)[C@H](O[C@@H]3O[C@@H](C)C[C@@H](N(C)C)[C@@H]3O)[C@H](C)C[C@]3(CO3)C(=O)[C@H](C)[C@H](O)[C@H](C)[C@H](C)OC(=O)[C@@H]2C)O[C@@H](C)[C@H]1O	inactive	inactive	inactive	inactive	inactive	inactive	inactive	inactive	inactive	inactive	inactive	inactive	inactive	inactive	inactive	inactive	inactive	inactive	inactive	inactive
CCN(CC)CCC[C@H](C)Nc1ccnc2cc(Cl)ccc12	inactive	8910 nM (active)	11200 nM (active)	3550 nM (active)	4470 nM (active)	12000 nM (active)	3980 nM (active)		8910 nM (active)		3160 nM (active)	3380 nM (active)	2690 nM (active)	15100 nM (active)	12000 nM (active)	3980 nM (active)		3550 nM (active)		5620 nM (active)
C[C@@H](CN(C)C)CN1c2ccccc2CCc2ccccc21	inactive	inactive		inactive	inactive	inactive	inactive	inactive	inactive	inactive	inactive	inactive	inactive	inactive	inactive	inactive	inactive	inactive	inactive	inactive
CC1(C)O[C@@H]2C[C@H]3[C@H]4C[C@H](F)C5=CC(=O)C=C[C@@]5(C)[C@@H]4[C@H](O)C[C@]3(C)[C@]2(C(=O)CO)O1	inactive	inactive	inactive	inactive	inactive	inactive	inactive	inactive	inactive	inactive	inactive	inactive	inactive	inactive	inactive	inactive	inactive	inactive	inactive	inactive
CCN(CC)CC#CCOC(=O)[C@@](O)(c1ccccc1)C1CCCCC1	inactive		inactive				inactive	inactive		inactive							inactive		inactive	
O=c1[nH]c(=O)n([C@@H]2C[C@H](O)[C@H](CO)O2)cc1I	inactive	inactive	inactive	inactive	inactive	inactive	inactive	inactive	inactive	inactive	inactive	inactive	inactive	inactive	inactive	inactive	inactive	inactive	inactive	inactive
C[C@@H](C(=O)O)c1cccc(C(=O)c2ccccc2)c1	inactive																			
NS(=O)(=O)c1cc([C@@]2(O)NC(=O)c3ccccc32)ccc1Cl	inactive	inactive	inactive	inactive	inactive	inactive	inactive	inactive	inactive	inactive	inactive	inactive	inactive	inactive	inactive	inactive	inactive	inactive	inactive	inactive
CCCN[C@@H](C)C(=O)Nc1c(C)csc1C(=O)OC	inactive	inactive	inactive	inactive	inactive	inactive	inactive	inactive	inactive	inactive	inactive	inactive	inactive	inactive	inactive	inactive	inactive	inactive	inactive	inactive
NC(N)=NC[C@@H]1COC2(CCCCC2)O1	inactive	inactive	inactive	inactive	inactive	inactive	inactive	inactive	inactive	inactive	inactive	inactive	inactive	inactive	inactive	inactive	inactive	inactive	inactive	inactive
COCCc1ccc(OC[C@H](O)CNC(C)C)cc1	inactive	inactive	inactive	inactive	inactive	inactive	inactive	inactive	inactive	inactive	inactive	inactive	inactive	inactive	inactive	inactive	inactive	inactive	inactive	inactive
CCC[C@H]1C(=O)N2C(N(C)C)=Nc3ccc(C)cc3N2C1=O	inactive	inactive	inactive	inactive	inactive	inactive	inactive	inactive	inactive	inactive	inactive	inactive	inactive	inactive	inactive	inactive	inactive	inactive	inactive	inactive
COc1ccccc1OC[C@H](O)COC(N)=O	inactive	inactive	inactive	inactive	inactive	inactive	inactive	inactive	inactive	inactive	inactive	inactive	inactive	inactive	inactive	inactive	inactive	inactive	inactive	inactive
